# Assay results taken from the supplement of paper PMC11732987, “Enantioselective OTUD7B fragment discovery through chemoproteomics screening and high-throughput optimisation” (Communications Chemistry, 2025).
# A number with no mark means an inactive call.
# Columns and labels:
# Assay in all cases: log2 ratio of Biotin-Ahx-Ub-VS probe labelling (fragment/DMSO); higher = less target engagement (more negative = stronger competition), active = hit call of the paper (q ≤ 0.05, log2 ratio ≤ -1)
# Conditions in all cases: compound concentration: 200 uM; treatment time: 3 h
# [1] = target: T1, ALG13 (UniProt Q9NP73)
# T1 sequence (whole entry): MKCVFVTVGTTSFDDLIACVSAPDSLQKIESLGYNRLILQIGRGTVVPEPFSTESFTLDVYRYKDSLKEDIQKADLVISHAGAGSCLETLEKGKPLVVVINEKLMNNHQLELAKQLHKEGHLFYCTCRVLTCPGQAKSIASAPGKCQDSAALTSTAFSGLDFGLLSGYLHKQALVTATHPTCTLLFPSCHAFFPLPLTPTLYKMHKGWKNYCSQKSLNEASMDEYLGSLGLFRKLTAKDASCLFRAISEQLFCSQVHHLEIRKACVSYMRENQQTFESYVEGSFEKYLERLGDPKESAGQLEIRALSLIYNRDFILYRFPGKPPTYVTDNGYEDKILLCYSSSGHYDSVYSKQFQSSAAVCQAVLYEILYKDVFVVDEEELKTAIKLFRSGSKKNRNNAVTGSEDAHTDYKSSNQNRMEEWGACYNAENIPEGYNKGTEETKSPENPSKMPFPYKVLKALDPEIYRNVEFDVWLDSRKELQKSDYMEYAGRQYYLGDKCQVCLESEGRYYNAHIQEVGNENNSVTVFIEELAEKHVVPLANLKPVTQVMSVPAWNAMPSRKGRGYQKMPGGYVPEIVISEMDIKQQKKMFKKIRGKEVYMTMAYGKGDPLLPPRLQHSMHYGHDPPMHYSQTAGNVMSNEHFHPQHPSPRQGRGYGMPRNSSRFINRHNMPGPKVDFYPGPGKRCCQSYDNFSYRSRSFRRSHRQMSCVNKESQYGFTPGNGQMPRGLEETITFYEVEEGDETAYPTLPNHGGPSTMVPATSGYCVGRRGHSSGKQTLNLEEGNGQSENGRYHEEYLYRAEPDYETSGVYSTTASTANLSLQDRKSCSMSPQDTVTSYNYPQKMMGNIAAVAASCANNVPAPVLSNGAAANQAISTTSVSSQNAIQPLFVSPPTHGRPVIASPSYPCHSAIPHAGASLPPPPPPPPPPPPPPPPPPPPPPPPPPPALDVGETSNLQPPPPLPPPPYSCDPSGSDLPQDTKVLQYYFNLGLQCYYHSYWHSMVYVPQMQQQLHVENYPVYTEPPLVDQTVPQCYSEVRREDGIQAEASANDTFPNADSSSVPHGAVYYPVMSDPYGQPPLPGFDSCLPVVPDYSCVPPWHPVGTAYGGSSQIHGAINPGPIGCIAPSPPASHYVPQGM
# Outline: (§1)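 Fragment (200 µM) or vehicle was incubated for 3 h with triplicate HEK293T lysate samples of 495 µg, which were then treated with Biotin-Ahx-Ub-VS at 0.5 µM final for 1 h. Labelled DUBs were enriched on NeutrAvidin, digested with LysC and trypsin, and analysed by diaPASEF LC-MS/MS. Values are average log2 fragment/vehicle ratios from an unpaired t-test on global-median-normalised Spectronaut label-free quantities, using proteins with ≥2 unique peptides.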
# [2] = target: ATXN3 (UniProt P54252)
# Outline: as §1
# [3] = target: T2, BAP1 (UniProt Q92560)
# T2 sequence (whole entry): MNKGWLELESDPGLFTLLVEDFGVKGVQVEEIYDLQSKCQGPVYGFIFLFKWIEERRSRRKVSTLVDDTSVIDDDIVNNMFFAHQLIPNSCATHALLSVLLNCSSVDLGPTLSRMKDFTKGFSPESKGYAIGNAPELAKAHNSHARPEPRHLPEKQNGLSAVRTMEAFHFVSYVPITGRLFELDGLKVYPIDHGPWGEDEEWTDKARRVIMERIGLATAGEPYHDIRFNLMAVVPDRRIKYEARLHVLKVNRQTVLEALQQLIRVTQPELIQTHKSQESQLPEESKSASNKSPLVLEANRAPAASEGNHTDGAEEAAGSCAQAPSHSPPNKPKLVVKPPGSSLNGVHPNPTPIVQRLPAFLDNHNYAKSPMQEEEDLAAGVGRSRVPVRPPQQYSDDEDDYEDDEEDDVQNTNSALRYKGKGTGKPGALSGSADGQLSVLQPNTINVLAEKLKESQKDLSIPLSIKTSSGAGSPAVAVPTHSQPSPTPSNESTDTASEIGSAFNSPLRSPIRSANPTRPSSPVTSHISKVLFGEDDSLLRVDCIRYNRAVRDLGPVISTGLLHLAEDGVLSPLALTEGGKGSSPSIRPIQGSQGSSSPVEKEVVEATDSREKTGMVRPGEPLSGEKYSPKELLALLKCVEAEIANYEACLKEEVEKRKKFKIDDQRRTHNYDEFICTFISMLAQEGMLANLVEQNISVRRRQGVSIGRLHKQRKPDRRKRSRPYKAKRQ
# Outline: as §1
# [4] = target: EIF3F (UniProt O00303)
# Outline: as §1
# [5] = target: EIF3H (UniProt O15372)
# Outline: as §1
# [6] = target: T3, FAM105A (UniProt Q9NUU6)
# T3 sequence (whole entry): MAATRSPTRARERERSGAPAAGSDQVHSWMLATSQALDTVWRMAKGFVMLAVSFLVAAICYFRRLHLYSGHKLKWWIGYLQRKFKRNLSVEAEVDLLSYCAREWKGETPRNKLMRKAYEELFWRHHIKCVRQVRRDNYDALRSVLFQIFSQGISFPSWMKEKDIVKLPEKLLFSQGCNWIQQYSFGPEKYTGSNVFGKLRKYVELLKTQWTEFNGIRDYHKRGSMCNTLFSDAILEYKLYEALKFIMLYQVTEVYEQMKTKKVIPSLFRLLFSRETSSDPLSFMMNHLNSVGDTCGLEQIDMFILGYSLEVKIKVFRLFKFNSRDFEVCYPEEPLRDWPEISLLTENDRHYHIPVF
# Outline: as §1
# [7] = target: OTUB1 (UniProt Q96FW1)
# Outline: as §1
# [8] = target: T4, OTUD4 (UniProt Q01804)
# T4 sequence (whole entry): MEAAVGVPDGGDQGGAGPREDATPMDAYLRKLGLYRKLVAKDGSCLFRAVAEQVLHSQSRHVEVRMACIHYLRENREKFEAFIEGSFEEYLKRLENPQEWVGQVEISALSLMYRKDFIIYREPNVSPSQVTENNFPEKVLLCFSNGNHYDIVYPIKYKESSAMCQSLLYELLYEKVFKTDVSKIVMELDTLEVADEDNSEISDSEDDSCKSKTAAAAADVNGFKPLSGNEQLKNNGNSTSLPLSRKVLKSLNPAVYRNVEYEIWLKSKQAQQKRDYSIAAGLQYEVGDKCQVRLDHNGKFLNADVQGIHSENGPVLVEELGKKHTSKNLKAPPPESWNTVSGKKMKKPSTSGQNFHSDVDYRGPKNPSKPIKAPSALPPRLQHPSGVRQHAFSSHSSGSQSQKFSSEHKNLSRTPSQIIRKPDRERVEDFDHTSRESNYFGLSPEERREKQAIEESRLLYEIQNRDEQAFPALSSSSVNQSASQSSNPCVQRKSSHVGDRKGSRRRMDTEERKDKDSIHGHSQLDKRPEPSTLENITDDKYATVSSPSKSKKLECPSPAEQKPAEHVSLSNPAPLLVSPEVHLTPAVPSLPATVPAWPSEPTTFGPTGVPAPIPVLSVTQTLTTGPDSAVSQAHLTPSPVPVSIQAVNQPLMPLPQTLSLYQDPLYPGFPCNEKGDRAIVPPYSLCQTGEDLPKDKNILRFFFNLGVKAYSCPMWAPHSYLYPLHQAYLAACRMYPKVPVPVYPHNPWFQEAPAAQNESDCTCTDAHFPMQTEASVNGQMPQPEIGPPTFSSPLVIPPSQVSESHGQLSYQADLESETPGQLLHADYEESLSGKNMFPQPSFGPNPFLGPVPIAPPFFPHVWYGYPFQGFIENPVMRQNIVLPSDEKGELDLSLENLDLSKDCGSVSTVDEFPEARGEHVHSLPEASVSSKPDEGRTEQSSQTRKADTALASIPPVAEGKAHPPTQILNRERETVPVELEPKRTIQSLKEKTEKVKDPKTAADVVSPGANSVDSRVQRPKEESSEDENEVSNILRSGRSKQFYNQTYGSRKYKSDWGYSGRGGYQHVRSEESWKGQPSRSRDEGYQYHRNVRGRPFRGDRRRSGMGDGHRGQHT
# Outline: as §1
# [9] = target: T5, OTUD5 (UniProt Q96G74)
# T5 sequence (whole entry): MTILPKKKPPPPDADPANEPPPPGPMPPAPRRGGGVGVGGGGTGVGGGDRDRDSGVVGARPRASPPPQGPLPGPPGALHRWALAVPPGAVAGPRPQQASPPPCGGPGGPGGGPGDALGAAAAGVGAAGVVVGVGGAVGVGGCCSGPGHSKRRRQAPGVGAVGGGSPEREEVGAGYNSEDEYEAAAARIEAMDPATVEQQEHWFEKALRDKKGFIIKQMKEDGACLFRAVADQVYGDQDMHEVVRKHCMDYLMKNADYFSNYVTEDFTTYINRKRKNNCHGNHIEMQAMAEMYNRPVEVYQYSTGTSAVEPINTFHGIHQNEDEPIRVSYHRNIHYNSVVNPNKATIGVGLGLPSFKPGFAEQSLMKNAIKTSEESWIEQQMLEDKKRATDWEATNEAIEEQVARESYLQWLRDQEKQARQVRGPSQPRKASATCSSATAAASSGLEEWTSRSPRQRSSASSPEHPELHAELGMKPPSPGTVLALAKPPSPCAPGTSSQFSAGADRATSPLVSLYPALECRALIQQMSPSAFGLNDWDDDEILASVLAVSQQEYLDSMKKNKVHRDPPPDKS
# Outline: as §1
# Chain of EIF3F (O00303 whole entry): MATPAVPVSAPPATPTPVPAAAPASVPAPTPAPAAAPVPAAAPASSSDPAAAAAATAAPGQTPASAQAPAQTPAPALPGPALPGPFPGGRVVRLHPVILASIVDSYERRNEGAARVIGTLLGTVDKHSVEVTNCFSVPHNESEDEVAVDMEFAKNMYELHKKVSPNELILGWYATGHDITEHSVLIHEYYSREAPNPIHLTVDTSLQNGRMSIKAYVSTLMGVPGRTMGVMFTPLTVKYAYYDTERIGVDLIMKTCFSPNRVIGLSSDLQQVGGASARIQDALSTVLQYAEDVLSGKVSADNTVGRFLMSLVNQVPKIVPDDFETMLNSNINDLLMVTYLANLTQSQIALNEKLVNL
# Chain of ATXN3 (P54252 whole entry): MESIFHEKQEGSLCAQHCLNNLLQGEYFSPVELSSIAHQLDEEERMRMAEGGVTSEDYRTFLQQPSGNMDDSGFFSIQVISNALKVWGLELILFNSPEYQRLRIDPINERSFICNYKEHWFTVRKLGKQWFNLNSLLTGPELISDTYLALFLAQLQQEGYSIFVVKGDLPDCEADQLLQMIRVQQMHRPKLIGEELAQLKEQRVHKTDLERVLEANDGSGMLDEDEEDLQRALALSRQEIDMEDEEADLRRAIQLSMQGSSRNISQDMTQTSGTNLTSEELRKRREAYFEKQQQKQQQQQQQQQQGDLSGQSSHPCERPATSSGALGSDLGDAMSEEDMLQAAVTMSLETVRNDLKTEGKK
# Chain of EIF3H (O15372 whole entry): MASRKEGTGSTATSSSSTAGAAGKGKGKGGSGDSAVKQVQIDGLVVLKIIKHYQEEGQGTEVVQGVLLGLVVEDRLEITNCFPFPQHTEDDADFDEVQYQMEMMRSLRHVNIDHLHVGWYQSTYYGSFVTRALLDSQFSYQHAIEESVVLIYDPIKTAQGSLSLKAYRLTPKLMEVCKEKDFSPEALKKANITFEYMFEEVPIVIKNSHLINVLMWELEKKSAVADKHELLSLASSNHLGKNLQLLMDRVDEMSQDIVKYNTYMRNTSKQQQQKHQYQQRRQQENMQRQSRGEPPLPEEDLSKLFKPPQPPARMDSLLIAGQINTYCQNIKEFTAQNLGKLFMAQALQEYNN
# Chain of OTUB1 (Q96FW1 whole entry): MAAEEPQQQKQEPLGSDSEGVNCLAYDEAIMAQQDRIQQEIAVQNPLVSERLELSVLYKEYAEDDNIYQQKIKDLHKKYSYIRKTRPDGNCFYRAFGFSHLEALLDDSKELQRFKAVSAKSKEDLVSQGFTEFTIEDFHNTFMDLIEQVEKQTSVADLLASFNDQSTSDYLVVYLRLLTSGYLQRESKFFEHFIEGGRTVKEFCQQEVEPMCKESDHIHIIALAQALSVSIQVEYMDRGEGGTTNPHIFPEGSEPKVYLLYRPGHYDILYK
compound,measurement,setting,value
O=C(CCl)Nc1cc2c(cc1Cl)OCCO2,log2 ratio of Biotin-Ahx-Ub-VS probe labelling,[1],-0.314
same,log2 ratio of Biotin-Ahx-Ub-VS probe labelling,[2],0.00781
same,log2 ratio of Biotin-Ahx-Ub-VS probe labelling,[3],-3.65 (active)
same,log2 ratio of Biotin-Ahx-Ub-VS probe labelling,[4],-0.138
same,log2 ratio of Biotin-Ahx-Ub-VS probe labelling,[5],0.0273
same,log2 ratio of Biotin-Ahx-Ub-VS probe labelling,[6],0.123
same,log2 ratio of Biotin-Ahx-Ub-VS probe labelling,[7],0.157
same,log2 ratio of Biotin-Ahx-Ub-VS probe labelling,[8],-0.327
same,log2 ratio of Biotin-Ahx-Ub-VS probe labelling,[9],-0.173
